# According to PubChem BioAssay AID463082 (The Scripps Research Institute Molecular Screening Center, 2010):
# Out of some 330,000 compounds screened, about 4,900 (1.5%) were called active. The full list was thinned out, with actives kept by preference. Values without a mark were called inactive.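 How the source made its calls: active means inhibition above the mean inhibition across the screen plus 3 SD (cut at about 25% in these data); inactive means the rest.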
# Target: Platelet-activating factor acetylhydrolase (Homo sapiens) (UniProt Q13093)
# Assay: pPAFAH enzyme inhibitors, primary screen, biochemical, fluorescence polarization, human (AID 463082);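 further: inhibitors block binding of the rhodamine activity-based probe so polarization drops; 0% = enzyme with DMSO and 100% = wells lacking pPAFAH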
# Conditions: recombinant pPAFAH, FP-rhodamine probe fluorescence polarization; at 3.39 µM; stronger effect = higher value
# Sequence of Platelet-activating factor acetylhydrolase (Homo sapiens) (Q13093 whole entry, looked up): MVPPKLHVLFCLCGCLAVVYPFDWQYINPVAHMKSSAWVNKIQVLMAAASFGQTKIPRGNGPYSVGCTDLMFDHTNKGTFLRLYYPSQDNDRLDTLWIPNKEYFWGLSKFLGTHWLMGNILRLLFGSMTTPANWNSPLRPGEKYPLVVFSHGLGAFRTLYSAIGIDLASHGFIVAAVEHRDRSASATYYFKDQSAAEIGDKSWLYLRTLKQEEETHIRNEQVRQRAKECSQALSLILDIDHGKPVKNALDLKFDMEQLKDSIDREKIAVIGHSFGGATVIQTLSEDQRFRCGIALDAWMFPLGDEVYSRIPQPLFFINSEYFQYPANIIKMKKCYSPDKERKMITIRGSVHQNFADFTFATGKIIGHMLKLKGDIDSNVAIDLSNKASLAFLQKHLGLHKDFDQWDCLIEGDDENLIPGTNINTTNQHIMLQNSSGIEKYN
row,Structure (SMILES),inhibition
1,COc1cccc(CNC(=O)C2CCCN(S(=O)(=O)N3CC(C)CC(C)C3)C2)c1 (centres undefined),2.82%
2,O=C(Nc1nc(-c2ccco2)c(-c2ccco2)s1)c1ccco1,43% (active)
3,CC(C)n1c(=S)[nH]c2cc(C(F)(F)F)ccc21,3.35%
4,Cc1cc(NC(=O)CSC2=NS(=O)(=O)c3cc(Cl)ccc3N2)no1,-4.37%
5,Cc1ccccc1CN1C[C@@H]2C[C@@H](c3cn(C)nc3-c3ccccc3)N3CCC[C@@]23C1=O,8.05%
6,N/C(=N\S(=O)(=O)c1ccc(Cl)cc1)N1CCOCC1,7.38%
7,O=C(COC(=O)c1ccccc1Br)Nc1nnc(-c2ccccc2)o1,4.87%
8,O=C(COC(=O)Cc1ccc(F)cc1)Nc1cc(S(=O)(=O)N2CCOCC2)ccc1N1CCCC1,31% (active)
9,CCc1ccc(CN2C(=O)c3ccccc3C2C(=O)NCC2CCCO2)cc1 (centres undefined),7.1%
10,CC(=O)Nc1ccc(S(=O)(=O)NC(C)C(=O)OCC(=O)NC2CCCC2)cc1 (centres undefined),-1.59%
11,COc1ccccc1C(=O)N(Cc1ccc(C)o1)C1CCS(=O)(=O)C1 (centres undefined),0.97%
12,CC(NS(=O)(=O)c1ccc(OCC(=O)N2CCCC2)cc1)c1ccccc1 (centres undefined),14.5%
13,COCCN1C=C2C(=O)C(C)(OC(=O)C3CCCC3)C(=O)C=C2C=C1c1ccsc1 (centres undefined),5.4%
14,Cc1cc(C(=O)N/N=C/c2ccc(O)c([N+](=O)[O-])c2)c(C)n1-c1ccc(F)cc1,33.4% (active)
15,Cc1cc(C(=O)CSc2nc(N)cc(=O)[nH]2)c(C)n1-c1cccc(F)c1,56.4% (active)
16,CC(=O)c1sc2nc(SCC(=O)N3CCCCC3)[nH]c(=O)c2c1C,13.1%
17,Cc1nnc(SCC(=O)N(C(C)C)C(C)C)nc1C,0.01%
18,N#Cc1c(NC(=O)C2CCCO2)sc2c1CCCCC2 (centres undefined),-1.14%
19,O=C(CO/N=C/c1ccccc1O)NNC(=O)c1ccccc1Cl,0.6%
20,O=C(CSc1ccc(-c2ccc(Br)cc2)nn1)NCC1CCCO1 (centres undefined),3.46%
21,Cc1c(C)c2ccc(OCC(=O)N3CCC(C(=O)O)CC3)c(C)c2oc1=O,-1.32%
22,C=C(C)CNC(=S)N/N=C/c1ccccc1OCC(=O)O,0.9%
23,Cc1cc(C)c2nc(SCC(=O)N(C)C3CCS(=O)(=O)C3)cc(C)c2c1 (centres undefined),4.97%

row,Structure (SMILES),inhibition
1,O=C(Nc1ccccc1C(=O)N1CCOCC1)c1ccc(CSc2ccccc2)cc1,4.67%
2,O=[N+]([O-])c1cc(Cl)cc(/C=N/NC(=S)Nc2cc(S(=O)(=O)N3CCOCC3)ccc2Cl)c1O,36.5% (active)
3,NC(=O)c1sc2nc3c(c(-c4ccccc4)c2c1N)CCC3,25.1% (active)
4,Cc1ccc(-c2nc(SCC(=O)Nc3ccccc3OC(F)F)c3c(C)c(C(=O)O)sc3n2)cc1,1.04%
5,CCn1c(SCC(=O)N/N=C/c2ccccc2OCC(=O)O)nnc1-c1ccc(C(C)(C)C)cc1,11.4%
6,COc1cc(NS(=O)(=O)c2ccc(NC(C)=O)cc2)cc(OC)c1,2.89%
7,Oc1ccc2ccccc2c1N=Nc1nccs1,17.6%
8,Fc1ccc(-n2c(Cc3ccccc3)nnc2SCc2nc(-c3ccc(Cl)cc3)no2)cc1,8.28%
9,O=C(N[C@@H]1C/C=C\C[C@@H](CC(=O)N(CCO)Cc2ccccc2)C(=O)N[C@H](Cc2ccccc2)COC1=O)OCC1c2ccccc2-c2ccccc21,7.18%
10,COc1ccc(C(CNC(=O)c2ccc(NS(=O)(=O)c3ccc(F)c(C)c3)cc2)N(C)C)cc1 (centres undefined),7.73%
11,Cc1ccc(N=Cc2c(O)cc(C)oc2=O)c(C)c1,-5.2%
12,O=C(COC(=O)Cc1ccc(Br)cc1)Nc1c(F)c(F)c(F)c(F)c1F,32.9% (active)
13,Cc1cc(C)cc(NS(=O)(=O)c2ccc(F)cc2)c1,5.58%
14,COc1ccc(OC)c(-n2c(-c3ccn[nH]3)n[nH]c2=S)c1,-4.65%
15,CCOc1cccc2c1OC1(CCCCC1)N1N=C(c3cccnc3)CC21 (centres undefined),8.14%
16,CCCCNC(=O)C(C)N(CCN(C)C)C(=O)CCCN1C(=O)NC(c2ccc(Cl)cc2)C(C(=O)OCc2ccccc2)=C1C (centres undefined),8.55%
17,N[C@@H](Cc1ccccc1)C(=O)N1CCC(C(=O)NCC(=O)Nc2ccc(F)cc2)CC1,2.49%
18,Cc1cc(C)cc(NC(=O)NCc2ccccn2)c1,1.23%
19,Cc1ccnc2nc(C(=O)Nc3nnc(-c4ccccc4)o3)nn12,8.88%
20,COc1cc([N+](=O)[O-])ccc1NC(=O)COC(=O)CCOc1ccc(C)cc1,6.88%
21,CC(C)N(C(=O)[C@H]1C[C@H](CC(=O)NCCC2=CCCCC2)C(=O)N2CCc3c([nH]c4cc(CCC(=O)N(C)C)ccc34)[C@]12C)C(C)C,16.4%
22,Cc1ccc2nc(-c3ccc(SCC(=O)Nc4cc(C)on4)nc3)[nH]c2c1,-7.51%
23,O=C1c2ccccc2NC(c2ccc(-c3cccc(Cl)c3)o2)N1O (centres undefined),7.56%

row,Structure (SMILES),inhibition
1,CCn1c(N)c(Br)c(=O)[nH]c1=O,0.06%
2,CC(=O)Nc1cccc(/C(C)=N/NC(=O)c2c(-c3ccccc3Cl)noc2C)c1,5.03%
3,Cc1ccc(NC(=O)C2CC(=O)N(c3ccc4c(c3)OCCO4)C2)cc1S(=O)(=O)N1CCCCCC1 (centres undefined),0.97%
4,C/C=C(/C)C(=O)O[C@@H]1c2cc3c(c4c2[C@@]2(CO4)C(=O)C(OC)=C(OC)C=C2C[C@@H](C)[C@H]1C)OCO3,-0.41%
5,O=C(COC(=O)c1c(Cl)cccc1Cl)Nc1cccc(S(=O)(=O)NC2=NCCCCC2)c1,0.66%
6,CSc1ccc(S(=O)(=O)Nc2cccc(F)c2)cc1,32.8% (active)
7,COc1ccc(C(=O)NC(=S)Nc2ccccc2N2CCN(S(C)(=O)=O)CC2)cc1OC,51.7% (active)
8,Cc1cccc(C)c1NC(=O)CNC(=O)C1CCCC1,-3.74%
9,Cc1nn(CC(=O)N/N=C/c2ccc(F)cc2)c(C)c1[N+](=O)[O-],-6.43%
10,O=C(CN1C(=O)NC2(CCOc3ccccc32)C1=O)Nc1cccc([N+](=O)[O-])c1 (centres undefined),0.7%
11,COc1ccccc1CNC(=O)COn1nnc2ccc(S(=O)(=O)N3CCOCC3)cc21,2.22%
12,CN(CCOc1ccccc1)C(=O)c1cc(-c2ccco2)nc2ccccc12,17.3%
13,Cc1nnc(SCC(=O)Nc2cccc(N)c2)n1-c1ccccc1,6.08%
14,COc1ccc2sc(-c3ccc(N(C)C)cc3)c(C#CCO)c2c1,17.2%
15,S=C(NCC1CCCO1)N1CCN(c2ccc(Cl)c(Cl)c2)CC1 (centres undefined),14.9%
16,Cc1ccc(-n2c(C)cc(/C=C(\C#N)C(=O)NCC3CCCO3)c2C)cc1 (centres undefined),68.5% (active)
17,COc1cccc2c(C)c(C(=O)O)[nH]c12,40% (active)
18,CCC1CCCCN1C(=S)NC(=O)c1ccco1 (centres undefined),-4.39%
19,COCCN1C(=O)C(=O)/C(=C(/O)c2ccc(S(=O)(=O)N3CCCCC3)cc2)C1c1ccc(OC)c(OC)c1 (centres undefined),-2.4%
20,Cc1csc(SCC(=O)Nc2sccc2C#N)n1,11.3%
21,CCC(C)N(C(=O)Cn1nc(C)c([N+](=O)[O-])c1C)C1CCS(=O)(=O)C1 (centres undefined),-1.29%
22,CN(CC(=O)NC1CCCCC1)S(=O)(=O)c1cccc2cccnc12,14.6%
23,CC(NC(=S)NC1CCCCC1)C(c1ccccc1)N1CCOCC1 (centres undefined),2.17%

row,Structure (SMILES),inhibition
1,CC(C)n1cnc2c(NCc3ccccc3)cc(OCC3CCN(C)CC3)cc21,11.1%
2,COc1ccc(/C=C2\SC(=S)N(CCCC(=O)NC3CCCC3)C2=O)cc1OC,-4.96%
3,Cc1cccc(Cn2cnc3c(N)c(C)c(C)cc32)c1,9.5%
4,CN(C)c1ccc(C(=S)N2CCN(C(=S)Nc3ccc(Cl)cc3)CC2)cc1,1.77%
5,CCCN(CC(=O)Nc1ccccc1C)C(=O)c1ccc2[nH]c3c(c2c1)CC(C)CC3 (centres undefined),2.57%
6,Cc1cc(NC(=O)c2ccccc2C)no1,2.84%
7,Cc1ccc(S(=O)Cc2ccc(C(=O)N3CCN(C4CCCCC4)CC3)o2)cc1 (centres undefined),4.39%
8,CN(C)C(=O)c1nc2ccc(Cl)cn2c1CNCc1cccc(OC(F)(F)F)c1,27.7% (active)
9,Cc1ccccc1C(=O)Nc1cccc(-c2nnc(SCC(=O)O)n2C)c1,-1.6%
10,O=C(COC(=O)Cc1ccc([N+](=O)[O-])cc1)NC1CCCCCC1,12.4%
11,O=C(Nc1ccccc1)c1ccc2nsnc2c1,-5.05%
12,Cc1ccc(NC(=O)c2csc3c2CCCC3)cc1,1.78%
13,Cc1cccc(C(=O)O)c1[N+](=O)[O-],1.3%
14,O=C(COc1cccc2ccccc12)Nc1cc(S(=O)(=O)N2CCOCC2)ccc1N1CCOCC1,9.7%
15,O=C(Nc1ccc(OC(F)(F)F)cc1)c1ccc2c(c1)no[n+]2[O-],25.4% (active)
16,Cc1cccc(C)c1NC(=O)CCS(=O)(=O)c1cccc2nsnc12,-6.43%
17,CC(Oc1ccccc1)C(=O)Nc1oc(-c2ccco2)c(-c2ccco2)c1C#N (centres undefined),28.7% (active)
18,Nc1ccc2nc3c(=O)[nH]c(=S)[nH]c3nc2c1,47.8% (active)
19,CCCCN1C(=O)C(=O)N(CC(=O)Nc2cccc(C(C)=O)c2)C1=O,-0.13%
20,O=c1ccc2c(-c3ccccc3S(=O)(=O)O)c3ccc(O)c(O)c3oc-2c1O,70% (active)
